PubChem BioAssay AID449762 (Southern Research Specialized Biocontainment Screening …, 2010)
Out of some 330,000 compounds screened, about 1,900 (0.58%) were called active. About 4% were inconclusive and are not listed. Not all results are given here. Potency and affinity values are given separately. Values without a mark were called inactive. No stated cut-off is given here; in the data, inconclusive means inhibition above about 70% without an active follow-up result; inactive means below that.

experiment: M. tuberculosis growth inhibition, HTS (AID 449762);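 further: bacterial growth assessed after seven days of incubation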; conditions: M. tuberculosis H37Rv growth inhibition, 7H9 media; at 25 µM; stronger effect = higher value

Row | Compound | inhibition
1 | Nc1[nH]n2c(=O)cc(-c3ccccc3)nc2c1N=Nc1ccc(S(N)(=O)=O)cc1 | 6.74%
2 | COc1cccc(N=Nc2c(N)[nH]n3c(=O)cc(-c4ccccc4)nc23)c1 | 54.1%
3 | Cc1ccc(CNc2nc3ccccc3n3cnnc23)cc1 | -11.5%
4 | CCc1ccc(Nc2oc(C)cc(=O)c2C(C)=O)cc1 | 70%
5 | C/C(=N\N=C(/N)SC1CC(=O)N(c2cccc(Cl)c2)C1=O)c1cccs1 (stereo not drawn) | 15.1%
6 | C/C(=N\N=C(/N)SC1CC(=O)N(c2ccccc2)C1=O)c1cccs1 (stereo not drawn) | -5.01%
7 | O=C(C1CC=CCC1)N1CCC(CO)(Cc2ccc(Cl)cc2)CC1 (stereo not drawn) | 14.7%
8 | CCCCNc1nc(Nc2ccc(C)c(Cl)c2)c2cnn(C)c2n1 | 10.1%
9 | CCCNc1nc(Nc2ccc(C)c(Cl)c2)c2cnn(C)c2n1 | 14.2%
10 | CC(C)(C)/C(Cn1cncn1)=N\OC(=O)Nc1ccc(Cl)cc1 | 11.8%
11 | CN(Cc1nccs1)C(=O)CC1C(=O)NCCN1Cc1ccc(-c2ccccc2)cc1 (stereo not drawn) | -5.55%
12 | Cc1nc2cc(C(=O)N3CCC4(CC3)OCCO4)ccc2n1-c1ccc(Br)cc1 | 9.84%
13 | COC(=O)CSc1nc(N2CCOCC2)c2c(c1C#N)CC(C)(C)OC2 | 4.99%
14 | CC(C)OC(=O)CSc1nc(N2CCOCC2)c2c(c1C#N)CC(C)(C)OC2 | 35.4%
15 | Cc1ccc(N(C(=O)Cn2nnc(-c3ccc(F)cc3)n2)C(C(=O)NC(C)(C)C)c2ccncc2)cc1 (stereo not drawn) | 7.5%
16 | C#Cc1ccc(CN2CCN(Cc3ccsc3)C(CCO)C2)cc1 (stereo not drawn) | -1.98%
17 | N#CCCN(C(=O)COC(=O)CNC(=O)c1ccc(-c2ccccc2)cc1)c1ccc(F)cc1 | 67.5%
18 | CCCCc1ccc(/C(C)=N/NC(=O)C2CCCC2)cc1 | -4.47%
19 | C/C(=N\NC(N)=S)c1ccccc1 | 0.26%
20 | Cc1ccccc1C(=O)Nc1cccc(N)c1 | -3.59%
21 | Cc1ccc(S(=O)(=O)NCCCCCC(=O)Nc2c(C)n(C)n(-c3ccccc3)c2=O)cc1 | -4.12%
22 | CCCCN(C(=O)c1c(C)noc1C)c1c(N)n(CCC)c(=O)[nH]c1=O | -2.29%
23 | Cc1ccc(/C=C/C(=O)Nc2ccc(S(=O)(=O)Nc3onc(C)c3C)cc2)cc1 | -4.61%
24 | COCCCNC(=O)/C(C#N)=C/c1c(N2CCN(c3ccccc3)CC2)nc2c(C)cccn2c1=O | 4.49%

Row | Compound | inhibition
25 | COCCNC(=O)/C(C#N)=C/c1c(N2CCN(c3cccc(Cl)c3)CC2)nc2c(C)cccn2c1=O | 8.89%
26 | CCOc1ccc(NC(=O)/C(=C\c2ccc(OC(C)=O)c(OC)c2)NC(C)=O)cc1 | 4.59%
27 | Cc1ccc(-c2nc(CS(=O)CC(=O)NCCN3CCCCC3C)c(C)o2)cc1 (stereo not drawn) | -3.03%
28 | CN(C)/N=C/C=C1\CC/C(=C\c2ccc(Br)cc2)C1=O | 3.13%
29 | CC(C)c1ccc(/C=C2\CC/C(=C\C=N\N(C)C)C2=O)cc1 | -3.15%
30 | Cc1cc(-n2nc(C)cc2C)nc(N)n1 | -2.23%
31 | CCOC(=O)c1c(-c2ccc(F)cc2)csc1NC(=O)CN1C(=O)NC2(CCCCC2C)C1=O (stereo not drawn) | 4.04%
32 | COc1ccc(/C=C/c2c(-c3ccc(OC)cc3)oc3cccnc23)cc1 | -6.31%
33 | COc1ccc(/C=C/c2c(-c3ccc(OC)cc3)oc3ccccc23)cc1 | -5.2%
34 | COc1ccc(C2C3=C(CC(C)(C)CC3=O)Nc3c2c(=O)n(C)c(=O)n3C)cc1OC (stereo not drawn) | -2.26%
35 | O=C(Cc1ccc([N+](=O)[O-])cc1)NCc1ccccc1Cl | 0.6%
36 | CCOC(=O)Cc1csc(NC(=O)CSc2nnc(-c3ccncc3)n2Cc2ccco2)n1 | 2.42%
37 | CC(C)c1onc(C(=O)N2CCN(c3ccccc3)CC2)c1[N+](=O)[O-] | -4.37%
38 | Cc1ccc(SCC(=O)OCC(=O)N(CCC#N)c2ccccc2)cc1C | 27.2%
39 | Cc1ccc(N(CCC#N)C(=O)COC(=O)c2cc(C)oc2C)cc1 | -1.99%
40 | CC1(c2ccc3ccccc3c2)NC(=O)N(CC(=O)N2CCN(Cc3ccccc3)CC2)C1=O (stereo not drawn) | -2.77%
41 | Cc1cc(NC(=O)c2cccnc2)ccc1NC(=O)c1cc2ccccc2o1 | 5.9%
42 | Cc1cc(-c2c(C)[nH]n(-c3ccccc3)c2=O)n(-c2ccccc2)n1 | -6.21%
43 | Cc1[nH]n(-c2ccccc2)c(=O)c1-c1ccccc1 | 2.82%
44 | O=C(Cc1ccc(Cl)cc1)N/N=C/c1cccc(O)c1 | 9.69%
45 | COc1cc(/C=C2\SC(=Nc3ccc(O)cc3)NC2=O)cc(OC)c1O | 2.36%
46 | CCc1ccc(N=C2NC(=O)/C(=C/c3cc(OC)c(OC)c(OC)c3)S2)cc1 | 6.19%
47 | COc1cccc(NC(=O)Nc2cc(C(=O)O)ccc2C)c1 | 16.4%
48 | O=C(CC1(O)C(=O)N(Cc2ccccc2Cl)c2ccccc21)c1ccco1 (stereo not drawn) | 7.75%

Row | Compound | inhibition
49 | CCc1cccc2c(C(=O)C(NCCOC)c3ccccc3)c[nH]c12 (stereo not drawn) | -0.65%
50 | Cc1ccc(C(=O)Nc2cc([N+](=O)[O-])ccc2C)cc1 | 10.4%
51 | CC(=O)Nc1cccc(-c2nc3ccccc3c(=O)o2)c1 | 8.2%
52 | CC(C)C(=O)Nc1cccc(-c2nc3ccccc3o2)c1 | -4.29%
53 | CC(C)N(C(C)C)S(=O)(=O)c1ccc(NN)nc1 | 10%
54 | CCCn1c(N2CCN(C(=O)Nc3ccc(Cl)cc3)CC2)nc2ccccc21 | -1.4%
55 | CCn1c(N2CCN(Cc3ccc([N+](=O)[O-])cc3)CC2)nc2ccccc21 | 2.71%
56 | CC1CC1C(=O)OCC(=O)NC(=O)c1ccc(C(C)(C)C)cc1 (stereo not drawn) | 4.17%
57 | CC1C(C#N)=C(SCC(N)=O)NC2=C1C(=O)CC(C)(C)C2 (stereo not drawn) | 0.02%
58 | CC(=O)NNC(=O)CCn1nnc(-c2ccc(Cl)cc2)n1 | 0.1%
59 | COC(=O)c1nnn(CC(=O)NC(=O)Nc2cccc(C)c2C)c1C(=O)OC | -2.49%
60 | CCc1cc(C(N)=S)ccn1 | 40.1%
61 | CCc1ccc(C(N)=S)cc1 | 40.3%
62 | CCOC(=O)c1[nH]c2ccc(F)cc2c1NC(=O)CCN1CCOCC1 | 7.04%
63 | CCOc1ccccc1-c1nc(SCC(=O)O)n[nH]1 | 2.12%
64 | CCC(=O)c1c[nH]c(C(=O)NCc2cccc(C(F)(F)F)c2)c1 | 3.92%
65 | C1=C(c2c[nH]c3ccccc23)CCN(Cc2ccccc2)C1 | 8.31%
66 | CCN1CC=C(c2c[nH]c3ccccc23)CC1 | 4.32%
67 | Cc1ccc(S(=O)(=O)Nc2ccc(N=Nc3ccc(O)cc3)cc2)cc1 | 7.49%
68 | Cc1cc(=O)oc2cc(NC(=O)C(C)Oc3cccc(Cl)c3)ccc12 (stereo not drawn) | 4%
69 | CCOC(=O)c1c(C)[nH]c(C(=O)COC(=O)c2ccc(O)cc2)c1C | -6.58%
70 | O=c1c2ccccc2n(CC(O)CN2CCCCC2)c2ccccc12 (stereo not drawn) | -4.66%
71 | OC(CN1CCCCC1)Cn1c2ccccc2c2ccccc21 (stereo not drawn) | 8.7%
72 | CC(C)(C)OC(=O)N[C@@H](Cc1ccccc1)C(=O)N1CCC(C(=O)NCC(=O)O)CC1 | -2.02%

Row | Compound | inhibition
73 | Cc1cccc(N2CCN(C(=O)CCCn3c(=O)[nH]c4ccsc4c3=O)CC2C)c1 (stereo not drawn) | 6.71%
74 | CCn1nc(C)cc1C(=O)N1CCCC(C(=O)c2ccc3ccccc3c2)C1 (stereo not drawn) | 0.73%
75 | CCc1ccc2c(c1)[C@]1(C(=O)N2)[C@@H]2C(=O)N(Cc3ccccc3)C(=O)[C@@H]2[C@@H]2CCCN21 | -2.59%
76 | COc1cccc(C(=O)N/N=c2\sc3ccccc3n2C)c1 | 29.6%
77 | Cc1ccc(C(=O)N/N=c2\sc3ccccc3n2C)cc1 | 10.5%
78 | Cc1ccc(S(=O)(=O)N2CCOCC2)cc1C(=O)NC(=S)N1CC(C)OC(C)C1 (stereo not drawn) | -0.86%
79 | O=C(N/N=C\c1ccc(Cl)s1)c1cccs1 | 63.3%
80 | Cc1ccc(/C=N/NC(=O)c2cccs2)s1 | 43%
81 | CC1(C)CC(=O)C=C(c2cccc(Br)c2)C1 | -4.12%
82 | COc1cc(-c2nnc(SCC(=O)Nc3ccc(C(=O)O)cc3)o2)cc(OC)c1OC | -0.72%
83 | COc1cc(NC(=O)C2CCN(S(=O)(=O)c3ccc(N4CCCC4=O)cc3)CC2)cc(OC)c1 | 8.33%
84 | C=CCNC(=O)N1CCC(c2nc3ccccc3s2)CC1 | -8.35%
85 | Oc1cccc(/C=N/NC(=S)NCCN2CCOCC2)c1O | -1.62%
86 | S=C(NCCN1CCOCC1)N/N=C/c1ccccc1 | -4.03%
87 | CCCn1c(SCC(=O)Nc2ccc(S(=O)(=O)N(C)C)cc2)n[nH]c1=O | -9.52%
88 | CCn1c(SCC(=O)Nc2ccc3c(c2)OCO3)nnc1C(C)C | -4.67%
89 | COc1ccc(C2=NN(C(=O)COC(=O)c3ccc(NC(=O)CC#N)cc3)C(c3ccco3)C2)cc1 (stereo not drawn) | -7.88%
90 | COc1ccc(C2CC(c3ccccc3)=NN2C(=O)COC(=O)c2ccc(S(C)(=O)=O)cc2)cc1 (stereo not drawn) | 1.53%
91 | Cc1cccc(-n2c(-c3csc4ccccc34)n[nH]c2=S)c1 | 2.9%
92 | Cc1nonc1NC(=O)CSc1ccccn1 | 2.01%
93 | CC(=O)Nc1nonc1NC(=O)CSc1ccccn1 | -2.12%
